Results taken from the supplement of paper PMC9135407.

system: primary human hepatic stellate cells (donor 1); assay: PSMB2 reference mRNA level vs DMSO (fold); higher = more PSMB2 expression; conditions: 48 h
Protocol: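 Secondary qRT-PCR screen in primary human HSCs (donor 1), 384-well plates, with compounds dispensed in quadruplicate and incubated for 48 h. Cells-to-CT lysates were used for multiplexed TaqMan qPCR of ACTA2 or COL1A1 with PSMB2 as reference. Fold changes versus DMSO come from a linear model (Ct_gene ~ Ct_PSMB2 + plate + chemical). A hit is defined as COL1A1 and ACTA2 FC <0.5 (FDR <0.05) with PSMB2 between 0.2 and 2.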

| Structure (SMILES) | PSMB2 reference mRNA level |
| --- | --- |
| Cc1cnc(-c2cnc(NCCNc3ccc(C#N)cn3)nc2-c2ccc(Cl)cc2Cl)[nH]1 (33.3333 µM) | 2.78 |
| Cc1cc(Nc2cc(N3CCN(C)CC3)nc(/C=C/c3ccccc3)n2)n[nH]1 (11.1 µM) | 0.122 |
| CCCSc1ccc2[nH]c(NC(=O)OC)nc2c1 [Albendazole] (33.3333 µM) | 1.65 |
| CNCc1ccc(C)c(NC(=O)c2ccc(Nc3nc(-c4ccccc4)c4ccccc4n3)cc2)c1 (33.3333 µM) | 0.000816 |
| Nc1ccc(C(=O)Nc2cccc(-c3nc(N4CCOCC4)c4oc5ncccc5c4n3)c2)cn1 (6.66667 µM) | 3.27 |
| CCN(CC)CCCCNc1ncc2cc(-c3c(Cl)cccc3Cl)c(NC(=O)NC(C)(C)C)nc2n1 (33.3333 µM) | 0.792 |
| CNC(=O)[C@@H](Cc1ccccc1)N(C)C(=O)[C@@H](Cc1ccc2ccccc2c1)N(C)C(=O)/C=C/CC(C)(C)N [Tabimorelin] (33.3333 µM) | 1.83 |
| NS(=O)(=O)C#Cc1ccccc1 [Pifithrin->m] (33.3333 µM) | 5.28 |
| NC[C@@H]1O[C@H](C23CC4CC(CC(C4)C2)C3)Cc2c1ccc(O)c2O (33.3333 µM) | 0.00124 |
| CC(C)NCCCn1c(Sc2cc3c(cc2I)OCO3)nc2c(N)ncnc21 (33.3333 µM) | 0.581 |
